Among the data in PubChem BioAssay (NCI) are growth values, retold here.

Structures are written as SMILES. The panel holds about 83,000 compounds, 20% with a hit somewhere; the sample as a whole holds those more often.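 Values shown are percent growth following 48 h exposure of cells in 96-well plates to a single concentration of compound; below 10 was considered active.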 Unmarked numbers belong to inactive results. Active and inactive are the calls of the source.

The assay deals with MDA-MB-468 breast. In words: NCI-60 one-dose screen, 48 h (100 = growth as untreated, 0 = no growth, -100 = all killed). The note with it: 10 µM unless noted.
`Cc1ccc(C(=O)Nc2ccc(CN3CCN(C)CC3)c(C(F)(F)F)c2)cc1C#Cc1cnc(N)c2ccc(C#N)cc12`: the growth is 34.9%. On to `O=S(=O)(NCCNc1nccc(-n2cnc3ccccc32)n1)c1ccc(C(F)(F)F)cc1`, for which the growth is 26.4%. As to `COc1ccc(C/C(C)=C(/c2ccc(OCCCN(C)C)cc2)c2ccc(OC(C)=O)cc2)cc1`, the growth is 63.8%. In the case of `O=C(NCCCN1CCC(N2CCCCC2)CC1)C1=Cc2cc(Br)ccc2OC1`, the growth was 45.6%. The value for `Nc1c(C(=O)Nc2ccccc2)sc2nc3c(cc12)CCCCCC3` was -25% (active); that for `CCCCC1=c2c([nH]c3ccc(OC)cc23)=NC2C=CC=NC12` (centres undefined) was -23.5% (active). To `Cc1ccc(-n2c(-c3cc4c([nH]c5ccccc54)c(-c4cccc(O)c4)n3)n[nH]c2=S)cc1` belongs -32.3% (active); to `O=C1/C(=C/c2cccc(OCc3ccccc3)c2)Oc2cc(OCCN3CCCCC3)ccc21`, 80.4%; to `COc1cccc(C2C(C#N)=C(N)Oc3cc4c(cc32)OCO4)c1` (centres undefined), 2.26% (active). Turning to `N#Cc1c(N)nc2c(nnn2-c2cccc(Br)c2)c1N`, the growth was 92.9%. Regarding `O=[N+]([O-])c1ccc(O)c(-c2nc3ccccc3s2)c1`, the growth was 63.5%. The value for `CCOc1nc(-c2ccccc2)cc2c(O)c(-c3nnco3)[nH]c(=O)c12` was 16.6%. On to `Cc1ccc(-c2nc([P+](c3ccccc3)(c3ccccc3)c3ccccc3)c(Nc3ccccc3)o2)cc1`, for which the growth is -41.8% (active). Turning to `Cc1ccc(CSc2nc(-c3ccc(Cl)cc3)c(C#N)c(N3CCNCC3)n2)cc1`, the growth is 81.5%.
